Measured values published in PubChem BioAssay (NCI).
This is part of a sample that, as a whole, favours compounds with a hit. Of some 83,000 tested, about 20% had one in any assay.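 Results are percent growth after 48 hours of single-concentration exposure. 100 means growth as in untreated cells, lower positive values show inhibition; negative values down to -100 show cell death.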 Calls of active or inactive are those of the source.

Each molecule was assayed on SK-MEL-5 melanoma (assay: NCI-60 one-dose screen, 48 h (100 = growth as untreated, 0 = no growth, -100 = all killed)). Conditions: 10 µM unless noted.
Method: Growth inhibition of the SK-MEL-5 human tumor cell line is measured as a screen for anti-cancer activity. Cells are grown in 96 well plates and exposed to the test compound for 48 hours. Compounds are tested at a single concentration, which is 10^-5 M for most compounds. The reported endpoint is percent growth (GI% or GIPRCNT), where numbers from 0 - 100% represent growth inhibition, and numbers from -100% - 0 represent cell death. For example, a value of 40 represents 60% growth inhibition. A value of 0 means no net growth occurred over the course of the experiment. A value of -40 indicates 40% of cells at the beginning of the experiment died by the end of the experiment. A value of -100 means all cells are dead at the end of the experiment.
NCI-60 Human Tumor Cell Lines Screen was performed using the standard one-dose NCI protocol, which is described in more detail at https://dtp.cancer.gov/discovery_development/nci-60/default.htm.
Compounds with GIPRCNT values below 10 were considered active. Activity score was based on GIPRCNT using the following formula: […]
Score is 0 for GIPRCNT values of 100 or above, 50 for GIPRCNT values of 0, and 100 for GIPRCNT values of -100.

Row | Structure (SMILES) | growth
1 | CSC(SC)=C(C#N)c1nc2ccccc2s1 | 27.9% (inactive)
2 | Cc1ccc(CNc2c3ccccc3nc3ccccc23)cc1 | 30.1% (inactive)
3 | C=C(C)[C@@H]1CC[C@]2(COC(C)=O)CC[C@]3(C)[C@H](CC[C@@H]4[C@@]5(C)CCCN(C(C)=O)C(C)(C)[C@@H]5CC[C@]43C)[C@@H]12 | 84.6% (inactive)
4 | COc1ccc(C(=O)/C=C/c2ccc(Cl)cc2)cc1S(=O)(=O)Nc1c(N)nc(SC)[nH]c1=O | 74.1% (inactive)
5 | Cc1c2cccnc2c(C)c2c1c1cc(CO)ccc1n2C | 30.6% (inactive)
6 | CSC1=Nc2c(c(C)c(-c3ccccc3)n2CCCC(=O)O)C2=NC(=O)C[C@H](C)N12 | 92.4% (inactive)
7 | O=C(CCCCCCN1CC(=O)N2[C@H](c3ccc(Cl)cc3)c3[nH]c4ccccc4c3C[C@@H]2C1=O)NO | 43.8% (inactive)
8 | O=S(=O)(Oc1ccc(Br)cc1)c1ccc(Cl)cc1 | 101% (inactive)
9 | N#Cc1cccc(C2C3=C(COC3=O)N(CCO)c3cc4c(cc32)CCC4)c1 (stereo not given) | -3.37% (active)
10 | C=C1C(=O)O[C@H]2[C@H]1CC/C(COC(=O)CSCSCC(=O)OC/C1=C/CC[C@@]3(C)O[C@H]3[C@H]3OC(=O)C(=C)[C@@H]3CC1)=C\CC[C@@]1(C)O[C@@H]21 | 66.1% (inactive)
11 | COc1ccc(N2CCN(C(=O)c3sc4nc(C)c(Br)c(C)c4c3N)CC2)cc1 | 93.4% (inactive)
12 | Cc1ccc(S(=O)(=O)Oc2ccc3sc4cccc(NCCN(C)C)c4c(=O)c3c2)cc1 | -99% (active)
13 | CCN1CCN(C(=O)[C@]23CC[C@@H](C)[C@H](C)[C@@H]2C2=CC[C@@H]4[C@@]5(C)C/C(=C/c6cccnc6)C(=O)C(C)(C)[C@@H]5CC[C@@]4(C)[C@]2(C)CC3)CC1 | -23.4% (active)
14 | Nc1c(C(=O)Nc2cccc(Cl)c2)sc2nc3c(cc12)CCCC3 | 88.2% (inactive)
15 | NS(=O)(=O)c1ccc(C(=O)NN2C(=O)c3c(Br)c(Br)c(Br)c(Br)c3C2=O)cc1 | 103% (inactive)
16 | CN(C)CCN1C(=O)c2cccc3c(/C=C/CN4C(=O)c5cccc6cccc(c56)C4=O)ccc(c23)C1=O | 82.2% (inactive)
17 | CC(C)CCN(CCC(C)C)CC(O)c1cc2c(c3ccccc13)CCCC2 (stereo not given) | 72.7% (inactive)
18 | C=C(C)[C@@H]1CC[C@]2(C(N)=O)CC[C@]3(C)[C@H](CC[C@@H]4[C@@]5(C)CC[C@H](OCCC#N)C(C)(C)[C@@H]5CC[C@]43C)[C@@H]12 | 93.3% (inactive)
19 | O=C(Oc1ccc(CCl)cc1)c1ccccc1 | -99% (active)
20 | Cn1cc(-c2ccc(-c3cn(C)c4ccc(Cl)cc34)[nH]2)c2cc(Cl)ccc21 | -98.6% (active)

Row | Structure (SMILES) | growth
21 | N=C(N)c1ccc(-c2ccc(-c3cc(Cl)cc(Cl)c3)s2)nc1 | 94% (inactive)
22 | O=C1Nc2ccccc2C1(c1c[nH]c2ccccc12)c1c[nH]c2ccccc12 | 89.4% (inactive)
23 | COc1ccc(C(O)c2cc3c(N)c(C(=O)Nc4cccc(Cl)c4C)sc3nc2C)cc1 (stereo not given) | -53.7% (active)
24 | O=C(NNC(=O)c1nc2cc(F)ccc2n2cccc12)c1cnccn1 | 42.7% (inactive)
25 | Cc1nc2c(=O)nc3s/c(=C\c4ccco4)c(=O)n3c2nc1C | 104% (inactive)
26 | CCCCNC(=O)c1cc([N+](=O)[O-])cc(C2CCCCC2)c1O | -12.6% (active)
27 | CCC1S/C(=N\N=C(\C)c2cc3cc(Cl)ccc3o2)N(c2ccccc2)C1=O (stereo not given) | 49.5% (inactive)
28 | CC(C)(C)n1cc(-c2ccnc(NCCNS(=O)(=O)c3ccc(O)cc3)c2)c(-c2cccc(O)c2)n1 | 79.7% (inactive)
29 | N[C@H]1CCC[C@@H]1NCCCCN1C(=O)c2cccc3cc([N+](=O)[O-])cc(c23)C1=O | 70.2% (inactive)
30 | CC/C=C\CCC/C=C1/C(=O)C=C[C@@H]1C/C=C\CCCC(=O)OC | -32% (active)
31 | CS(=O)(=O)Nc1cc(-c2ccc3ncc(C#N)c(Nc4ccc(F)c(Cl)c4)c3c2)cnc1Cl | -90% (active)
32 | CCOC(=O)c1c(C)nc2ccccc2c1/C=C/c1cccs1 | 21% (inactive)
33 | COc1cc(/C=N/Nc2ccc(Br)cc2)cc(OC)c1OC | 85% (inactive)
34 | COc1ccc2cc(-c3ccnc4c(N=Nc5ccc(Cl)cc5)c(N)nn34)ccc2c1 | 97.5% (inactive)
35 | CC(C)=CCNc1ncnc2c1ncn2C1OC(CO)C(O)C1O (stereo not given) | 49.4% [1 mM] (inactive)
36 | COC(=O)c1nc(-c2ccccc2)oc1S(=O)(=O)NCC(c1ccc(Cl)cc1)N1CCOCC1 (stereo not given) | 86.4% (inactive)
37 | O=C(CSc1nnc(-c2cc(-c3ccccc3)nc3ccccc23)n1-c1ccccc1)Nc1ccc(C(=O)/C=C/c2ccc(Cl)cc2)cc1 | 91.4% (inactive)
38 | Cc1ccc2nc(-c3ccc(C(=O)NNC(=S)Nc4ccccc4)cc3)[nH]c2c1 | 94.2% (inactive)
39 | O=c1cc(-c2ccccc2)[nH]c2ncc(-c3ccc(F)cc3)n12 | 54.9% (inactive)
40 | CN(Cc1ccccc1)c1nc(Cl)c(C2CC(c3ccccc3)=NN2c2ccccc2)s1 (stereo not given) | 98.8% (inactive)
